Marburg entry inh: qHTS for inhibitors of binding or entry into cells for Marburg Virus | Marburg virus pseudotyped entry inhibition, cell reporter | Potency, µM (doses to about 37.8 µM), for inactives: at the highest dose activity change, negative = inhibition, usual class: inhibitors | actives 1.8% (n = 300,000) | AID 540276, 2011; calls by dose curve; tested in HEK293 cells; further: potency means the concentration at half of the fitted maximal effect; on the % scale 0 is the no-effect control and ±100 the full control effect
Cycloheximide cs: Cycloheximide Counterscreen for Small Molecule Inhibitors of Shiga Toxin | cell reporter, cycloheximide protein synthesis inhibition counterscreen | max response, % | actives 12% (n = 300,000) | AID 2314, 2010; in the data active means max response mostly above about 13%, no sharp cut-off; inactive means mostly below about 14%; further: read at 38.3 µM for the half of the compounds with a filed dose; 0% is about no effect
LASV entry inh: qHTS for Inhibitors of binding or entry into cells for Lassa Virus. Lassa virus pseudotype entry inhibition, cell reporter. Potency, µM (series often up to 37.9 µM), for inactives: at the highest dose activity change, negative = inhibition, usual class: inhibitors. actives 1.2% (n = 300,000); calls by dose curve; tested in HEK293 cells; further: potency means the concentration at half of the fitted maximal effect; on the % scale 0 is the no-effect control and ±100 the full control effect; nearly all actives have a fitted effect of over 50% in size
HCV inhibitor: qHTS Assay for Inhibitors of Hepatitis C Virus (HCV); Huh7.5.1 HCVcc-Cre infection, luciferase reporter, 44 h; Potency, µM (series often up to 41.8 µM), for the others: at the highest dose activity change, negative = inhibition, hits mostly inhibitors; actives 3.4% (n = 340,000); active means well fitted inhibition curve with a large enough effect; inconclusive means small, poorly fitted or top-dose-only effect, or another doubt; inactive means no such curve, though single readings can be large or run the other way; further: potency means the concentration at half of the fitted maximal effect; on the % scale 0 is the no-effect control and ±100 the full control effect
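Infectious HCVcc-Cre (~0.5 moi) was added to cells just after compound, with cells seeded 4 h earlier at 1,000 per well. Luciferase activity after 44 h culture reported infection; substrate was incubated 15 min at room temperature before reading.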
Shiga inhibitor: A qHTS for Small Molecule Inhibitors of Shiga Toxin; Vero cells, Shiga toxin protein synthesis inhibition reporter; inhibition, % at 38.7 µM; actives 9.2% (n = 290,000); AID 2315, 2010; in the data active means inhibition mostly above about 28%, no sharp cut-off; inactive means mostly below about 43%; further: 0% is about no effect
FMDV inh: High Throughput Screening for Foot and Mouth Disease Virus Antivirals | actives 1.2% (n = 410,000) | Potency, µM (top dose mostly 57.9 µM), inactives show top-dose activity change, negative = inhibition, usual class: inhibitors | FMDV antiviral cell-based qHTS; calls by dose curve; tested in HEK293T cells; further: read-out not given here; potency means the concentration at half of the fitted maximal effect; on the % scale 0 is the no-effect control and ±100 the full control effect; nearly all actives have a fitted effect of over 45% in size
* marks the source's active call; other numbers are inactive results; [ ] = dose if it differs, or a comment. Rows were chosen to be rich in hits. Some 13% of all compounds tested hit in one or more screens of this group.

Cc1cc(NNC(=O)c2cccc(C(F)(F)F)c2)nc2c1c(C)nn2C was read as Cycloheximide cs -1, HCV inhibitor 4.5µM*, Shiga inhibitor -8 and FMDV inh inconclusive.
Screening CS(=O)(=O)CCNCc1ccc(-c2ccc3ncnc(Nc4ccc(OCc5ccccc5)cc4)c3c2)o1 returned LASV entry inh 16µM*.
For CC1(C)CC(NC(=O)c2ccc(Cl)cc2)CC(C)(C)N1 the results were Marburg entry inh -7%, Cycloheximide cs 0, LASV entry inh 16%, HCV inhibitor -22%, Shiga inhibitor -15 and FMDV inh -8%.
Cc1cccc(OCC(=O)NC(C)C(=O)N/N=C/c2c(OCc3ccccc3)ccc3ccccc23)c1 (stereo not given) was read as Marburg entry inh inconclusive, Cycloheximide cs 6, LASV entry inh 3%, HCV inhibitor 7.9µM*, Shiga inhibitor 14 and FMDV inh 9%.
O=C(CCc1ccc(S(=O)(=O)N2CCOCC2)cc1)Nc1ccc2c(c1)OCCO2 was read as Cycloheximide cs 14*, HCV inhibitor -12%, Shiga inhibitor 49* and FMDV inh -17%.
`COc1ccccc1CNC(=O)c1ccc(OCC2CCCO2)cc1` (stereo not given) gave Marburg entry inh inconclusive, Cycloheximide cs -2, LASV entry inh 17%, HCV inhibitor 9%, Shiga inhibitor -7 and FMDV inh 0%.
Screening CCC(=O)Oc1ccc(NC(=O)CSCc2ccccc2)cc1 returned Cycloheximide cs 25*, HCV inhibitor -1%, Shiga inhibitor 96* and FMDV inh 63%.
For CCc1ccccc1NC(=O)CSCc1cnn(-c2ccccc2)c1-n1cccc1 the results were Marburg entry inh -30%[46.1 µM], LASV entry inh -11%[46.1 µM] and FMDV inh inconclusive.
For CC(/C=C/c1ccccc1)=N\NC(=O)c1ccc2c(c1)OCCO2 the results were Marburg entry inh inconclusive, Cycloheximide cs 50*, LASV entry inh inconclusive, HCV inhibitor inconclusive, Shiga inhibitor 48* and FMDV inh -15%.
Screening O=C(Cc1cccs1)Nc1ccc(N2CCOCC2)cc1 returned Marburg entry inh 6%, Cycloheximide cs 24*, LASV entry inh -20%, HCV inhibitor 30%, Shiga inhibitor 111* and FMDV inh 68%.
For C/C(Cc1ccccc1)=N\NC(=O)CNC(=O)c1ccc(Cl)cc1 the results were Marburg entry inh 21%[46.1 µM], Cycloheximide cs -3, LASV entry inh -12%[46.1 µM], HCV inhibitor 11%, Shiga inhibitor -4 and FMDV inh -4%.
Screening COc1cc(OC)cc(C(=O)NCCNC(=O)c2ccccc2)c1 returned Marburg entry inh inconclusive, Cycloheximide cs 4, LASV entry inh 1%, HCV inhibitor 9%, Shiga inhibitor -15 and FMDV inh -19%.
COc1cccc(C(=O)Nc2nc3c(s2)CCCC3)c1 was read as Marburg entry inh -7%[46.1 µM], LASV entry inh 15%[46.1 µM] and FMDV inh -30%.
For Cc1ccc(C)c(OCC(=O)O/N=C(\N)c2cccnc2)c1 the results were Marburg entry inh 2%[46.1 µM], Cycloheximide cs 19*, LASV entry inh -15%[46.1 µM], HCV inhibitor -10%, Shiga inhibitor 49 and FMDV inh 17%.
Screening COCc1cccc(C2=CC(=O)C[C@H](c3ccc(OC)cc3)C2)c1 returned HCV inhibitor inconclusive and FMDV inh 4%.
`Cc1ccc2nc(-c3ccc(-c4ccccn4)s3)cn2c1` gave Marburg entry inh inconclusive, Cycloheximide cs 45*, LASV entry inh inconclusive, HCV inhibitor inconclusive, Shiga inhibitor 69* and FMDV inh -24%.
Cc1cccc[n+]1CC(=O)Nc1cccc([N+](=O)[O-])c1 was read as Cycloheximide cs -2, HCV inhibitor 19%, Shiga inhibitor -8 and FMDV inh -13%.

Screening data from PubChem.
